# Compound activity deposited in PubChem BioAssay by several laboratories.
# The list is not random: actives were taken first. Their share in the collection is about 4%.
# Gli-Sufu block: Gli-Sufu pathway antagonism; Sufu-KO-LIGHT fibroblasts, Gli luciferase reporter luminescence; inhibition, % at 5 µM; 340,000 compounds, 0.74% hits;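 active = inhibition above about 55%, limit read from the data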
# CSC inhib: cancer stem cell inhibition. cancer stem cell-like cells viability, luminescence. inhibition, % at 7.5 µM. 300,000 compounds, 1.1% hits; in the data active = inhibition above about 75%; tested in HMLE shEcad cells
# Mdm2-MdmX inh: inhibitors of human Mdm2/MdmX interaction; SaOS-2 split-luciferase Mdm2/MdmX complementation, luminescence; 330,000 compounds, 3% hits; O15151+Q00987; inhibition, % at 8 µM; AID 485346;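 active = inhibition of at least 50% at 8 µM in the primary screen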
# Target sequence (O15151 whole entry, looked up): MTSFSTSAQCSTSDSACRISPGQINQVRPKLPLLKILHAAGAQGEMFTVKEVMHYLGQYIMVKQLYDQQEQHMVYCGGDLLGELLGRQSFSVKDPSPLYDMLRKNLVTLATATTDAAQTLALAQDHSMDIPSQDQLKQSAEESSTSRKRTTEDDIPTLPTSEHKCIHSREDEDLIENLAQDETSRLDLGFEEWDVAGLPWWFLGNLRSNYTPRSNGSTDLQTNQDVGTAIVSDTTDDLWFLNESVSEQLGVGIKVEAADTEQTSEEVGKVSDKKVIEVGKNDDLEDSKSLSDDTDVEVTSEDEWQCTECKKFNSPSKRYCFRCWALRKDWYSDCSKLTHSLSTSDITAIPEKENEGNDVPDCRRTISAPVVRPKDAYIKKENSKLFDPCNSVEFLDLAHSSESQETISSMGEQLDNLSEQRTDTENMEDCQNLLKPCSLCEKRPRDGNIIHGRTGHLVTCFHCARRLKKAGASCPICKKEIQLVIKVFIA
# Target sequence (Q00987 whole entry, looked up): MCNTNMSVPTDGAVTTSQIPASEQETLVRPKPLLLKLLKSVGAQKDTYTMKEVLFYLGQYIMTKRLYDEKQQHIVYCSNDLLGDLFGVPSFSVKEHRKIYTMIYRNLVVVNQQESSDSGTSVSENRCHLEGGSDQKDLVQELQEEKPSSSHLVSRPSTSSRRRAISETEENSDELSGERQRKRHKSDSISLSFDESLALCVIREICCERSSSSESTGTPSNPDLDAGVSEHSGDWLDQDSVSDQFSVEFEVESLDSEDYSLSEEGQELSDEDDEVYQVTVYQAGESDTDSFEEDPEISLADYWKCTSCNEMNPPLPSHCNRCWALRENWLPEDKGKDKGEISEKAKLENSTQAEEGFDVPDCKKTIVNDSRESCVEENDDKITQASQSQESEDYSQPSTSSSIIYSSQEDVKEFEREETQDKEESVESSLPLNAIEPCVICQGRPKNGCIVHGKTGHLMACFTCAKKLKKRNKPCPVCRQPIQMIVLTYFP
# PAX8 reporter: inhibitors of PAX8 transcriptional activity in RMG-I cells; RMG-I TPO-luciferase reporter, SteadyGlo, 24 h; inhibition, % at 12.6 µM; 360,000 compounds, 1.2% hits; AID 652154;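 active = mean replicate inhibition at least 60% with every replicate also reaching 60%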;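 also: luciferase light reporting Pax8 driven TPO promoter activity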
# Shn3 inh set2: inhibitors of Schnurri-3 3'UTR reporter in osteoblasts; Clone20 osteoblast Shn3 3'UTR firefly luciferase, 24 h; inhibition, % at 12.5 µM; 360,000 compounds, 0.52% hits; AID 588674;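 active = mean inhibition of at least 75% with every replicate also reaching 75%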
# Beta cell apopt: blocks beta cell apoptosis; INS-1E cytokine-induced death, ATP luminescence, 48 h; percent of positive-control rescue, neutral wells zero; protection from apoptosis, % (no concentration beside the values); 300,000 compounds, 0.8% hits;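 active = Every replicate reaches about 75%, or at least half do and their mean reaches it too, limit read from the data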;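 also: higher means more ATP so stronger rescue from cytokine killing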
# Mdm2 MdmX conf: confirmation of human Mdm2/MdmX interaction inhibitors | shares compounds with Mdm2-MdmX inh | Mdm2-MdmX binding, luminescent assay | inhibition, % at 8 µM | 10,000 compounds, 55% hits | AID 489028; in the data active = inhibition above about 40%
# FLuc counter: counter-screen for Mdm2/MdmX inhibitors: full-length luciferase. shares compounds with Mdm2-MdmX inh. SaOS-2 full-length luciferase counterscreen, luminescence. inhibition, % at 8 µM. 6,200 compounds, 77% hits;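 active = mean inhibition at 8 µM reaching about 37%, which flags the compound as non-specific, limit read from the data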;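 also: p53-null SaOS-2 cells with luciferase driven by a doxycycline-inducible promoter; compound on cells about two nights before reading with doxycycline added after day one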
# Numbers stand for hits; - = inactive; ? = inconclusive; . = no result given.
SMILES,Gli-Sufu block,CSC inhib,Mdm2-MdmX inh,PAX8 reporter,Shn3 inh set2,Beta cell apopt,Mdm2 MdmX conf,FLuc counter
Cc1cc(C)n(-c2nc(NCCCN(C)C)c3c4c(sc3n2)COC(C)(C)C4)n1,-,-,-,-,-,-,.,.
Cc1ccc(NC(=S)NC(=O)c2ccc(F)cc2)cc1S(=O)(=O)Nc1cccc(Cl)c1,-,-,67.4,-,-,-,54.0,107.5
Cc1cc(C(=O)N/N=C/c2c(C)nn(-c3ccccc3)c2C)n[nH]1,-,-,-,-,.,-,.,.
CCOc1cc(NC(=O)C2CC2)c(OCC)cc1NC(=O)c1cc(OC)c(OC)c(OC)c1,-,-,62,-,-,-,-,.
C[C@H]1CN([C@@H](C)CO)C(=O)Cc2cc(NS(=O)(=O)c3ccc(Cl)cc3)ccc2O[C@@H]1CN(C)C(=O)Nc1ccc2c(c1)OCO2,.,.,.,-,.,.,.,.
FC(F)(F)c1cc(-c2ccco2)nc(-n2cnc3ccccc32)n1,-,-,-,.,-,-,.,.
CCn1cc([N+](=O)[O-])c(C(=O)N2N=C(c3ccc4ccccc4c3)CC2c2ccccc2O)n1 (stereo not given),-,-,61,.,-,-,59,86
Cc1ccc(C(=O)O/N=C/c2c(N3CCOCC3)n(C)c3ccccc23)cc1,-,-,51,-,-,99,40,-
CCCc1nc(SCC(=O)N2CCC(Cc3ccccc3)CC2)c2c(=O)n(C)c(=O)n(C)c2n1,-,-,60,-,-,-,42,79
FC(F)(F)c1cccc(-c2nc3nc(Cl)c(Cl)nc3[nH]2)c1,-,75.6,80.1,.,-,99.1,74.8,69.4
O=c1c2ccccc2oc2ccc(C#CC3(O)CCCCC3)cc12,-,93,59,-,-,-,51,173
O=C(Cn1nnc(-c2ccccc2NC(=O)c2ccccc2F)n1)NCc1ccco1,-,-,50,-,-,.,-,.
CCCNC(=O)N1[C@@H]2Cn3c(ccc(-c4cccc(OC)c4)c3=O)[C@H]1[C@@H](C(=O)NCC)[C@@H]2CO,.,.,.,-,.,.,.,.
Cc1nc(Sc2nnnn2C)c2c3c(sc2n1)CCC3,-,-,96.7,.,-,-,92.8,62.6
COc1cc(/C=C/C(=O)c2ccc([N+](=O)[O-])o2)ccc1O,-,-,100.3,-,97.3,114.7,100.2,-
COC1=CC(=O)c2ccccc2C1=O,-,.,51,.,-,.,-,.
COC(=O)c1[nH]c2ccc(Br)cc2c1NC(=O)CN1CCCc2ccccc21,-,-,53,-,-,-,-,.
COc1ccc(NC(=O)c2cc(-c3ccncc3)nc3ccc(Br)cc23)cc1OC,-,-,97,-,-,-,-,.
CC(C)(C)c1ccc(C(=O)c2c[nH]c(C(=O)NCc3cccnc3)c2)cc1,-,-,-,.,-,-,.,.
COCC(=O)Nc1ccc2c(c1)C(=O)N(C)[C@H]1CC[C@H](CC(=O)N3CCc4ccccc4C3)O[C@H]1CO2,.,.,.,-,.,.,.,.
NC(=O)CC(NC(=O)Cc1ccc(Br)cc1)c1ccc(NCc2cc(F)ccc2F)c([N+](=O)[O-])c1 (stereo not given),-,?,55,-,-,-,-,.
CCCNC(=O)C/C(C)=N/NC(=O)COc1ccc(C)cc1Br,-,-,-,-,-,-,.,.
COc1cccc(-c2nc(-c3ccccn3)no2)c1,-,-,55,70,.,.,-,57
COc1ccc(CCN(C)C(=O)c2cc(-c3ccccc3)nc3ccc(C)cc23)cc1OC,-,-,-,-,-,-,.,.
CCn1cc([N+](=O)[O-])c(C(=O)N2N=C(c3cccc4ccccc34)CC2c2ccccc2O)n1 (stereo not given),-,-,52,-,-,-,41,75
CCc1nc(N=C(N)N)nc2ccccc12,.,-,59,-,.,-,-,.
C[C@H](NC(=O)C[C@@H]1CC[C@H](NC(=O)C2CCC2)[C@H](CO)O1)c1ccccc1,.,.,.,-,.,.,.,.
CCOC(=O)N1CCN(c2ncnc3c2[nH]c2ccc(OC)cc23)CC1,-,-,-,-,-,-,.,.
COc1ccc(OC)c(N/C(=N/c2nc(C)cc(C)n2)NC(C)=O)c1,-,-,-,-,-,-,.,.
COc1cc2nc(C3CC3)n(NC(=O)c3ccc(F)cc3)c(=O)c2cc1OC,-,-,-,.,-,-,.,.
